Assay results as given in PubChem BioAssay (NCATS).
Several values for one entry are separate records, joined by “and”; a condition that tells them apart may be missing. Identical values can stand only once. Results filed as inconclusive are left out. Activity calls are given as the source filed them. Unless noted, calls come from the whole dose curve.

Assays:
[1] = target: Androgen receptor (Homo sapiens) (UniProt P10275); assay: qHTS assay for small molecule agonists of androgen receptor signaling (AID 588515; active = well fitted curve in the direction sought with a large enough effect in the signal ratio, with a control signal flat; the % refers to the signal ratio; note: % is set by controls: 0 for no effect and ±100 for the full control effect); conditions: AR-UAS-bla HEK293, beta-lactamase ratio, agonist 16 h; stronger effect = higher value
Androgen receptor (Homo sapiens), sequence (P10275 whole entry, looked up): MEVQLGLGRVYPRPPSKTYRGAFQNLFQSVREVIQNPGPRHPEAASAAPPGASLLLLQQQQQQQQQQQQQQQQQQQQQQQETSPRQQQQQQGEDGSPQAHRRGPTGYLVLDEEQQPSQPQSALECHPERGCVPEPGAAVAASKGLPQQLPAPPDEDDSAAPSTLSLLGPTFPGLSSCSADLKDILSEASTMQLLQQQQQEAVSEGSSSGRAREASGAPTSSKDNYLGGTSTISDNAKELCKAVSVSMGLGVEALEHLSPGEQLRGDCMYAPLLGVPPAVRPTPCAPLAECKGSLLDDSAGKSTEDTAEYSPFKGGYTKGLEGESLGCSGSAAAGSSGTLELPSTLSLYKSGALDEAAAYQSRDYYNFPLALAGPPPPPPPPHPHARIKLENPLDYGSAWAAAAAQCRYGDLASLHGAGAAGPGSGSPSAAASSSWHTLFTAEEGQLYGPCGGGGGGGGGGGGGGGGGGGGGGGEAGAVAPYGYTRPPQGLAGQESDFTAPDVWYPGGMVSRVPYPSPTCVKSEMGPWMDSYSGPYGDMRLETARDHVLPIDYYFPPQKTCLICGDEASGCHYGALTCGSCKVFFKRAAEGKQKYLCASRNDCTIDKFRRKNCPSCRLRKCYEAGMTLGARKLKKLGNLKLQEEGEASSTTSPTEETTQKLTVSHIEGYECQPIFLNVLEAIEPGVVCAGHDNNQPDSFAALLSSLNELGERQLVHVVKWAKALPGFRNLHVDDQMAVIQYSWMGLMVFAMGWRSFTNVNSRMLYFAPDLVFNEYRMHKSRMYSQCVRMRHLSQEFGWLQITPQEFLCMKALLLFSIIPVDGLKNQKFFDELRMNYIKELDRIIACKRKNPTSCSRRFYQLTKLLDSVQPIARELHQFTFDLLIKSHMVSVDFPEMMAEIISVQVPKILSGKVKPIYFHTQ
Summary of the method: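 EC50 and efficacy came from Hill fits of titrations (up to 92 uM) normalized to 30 nM R1881 as 100% and DMSO as 0%. Compound exposure was 16 h at 37 C on AR-UAS-bla HEK293 cells, with a 405/460/530 nm CCF4 fluorescence read.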

[2] = target: Androgen receptor (Homo sapiens) (UniProt P10275); assay: qHTS assay for small molecule antagonists of androgen receptor signaling (AID 588516; active = well fitted curve in the direction sought with a large enough effect in the signal ratio, with a control signal flat, not every such curve was filed as active; the % refers to the signal ratio; note: potency is the fitted concentration of half-maximal effect); conditions: AR-UAS-bla HEK293, beta-lactamase ratio, antagonist mode, 16 h; series mostly up to 76.8 µM
Summary of the method: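 HEK293 AR-UAS-bla cells, 10% dialyzed FBS medium; cpd titration + R1881 10 nM final, 16 h 37 C; CCF4 2 h RT; FRET ratio; IC50/efficacy via Hill fit.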

[3] = target: Bile acid receptor (Homo sapiens) (UniProt Q96RI1); assay: qHTS assay for small molecule antagonists of farnesoid X receptor signaling (AID 588526); conditions: HEK293T FXR-UAS-bla, beta-lactamase ratio, antagonist mode; series mostly up to 76.7 µM; note: potency is the fitted concentration of half-maximal effect
Bile acid receptor (Homo sapiens), sequence (Q96RI1 whole entry, looked up): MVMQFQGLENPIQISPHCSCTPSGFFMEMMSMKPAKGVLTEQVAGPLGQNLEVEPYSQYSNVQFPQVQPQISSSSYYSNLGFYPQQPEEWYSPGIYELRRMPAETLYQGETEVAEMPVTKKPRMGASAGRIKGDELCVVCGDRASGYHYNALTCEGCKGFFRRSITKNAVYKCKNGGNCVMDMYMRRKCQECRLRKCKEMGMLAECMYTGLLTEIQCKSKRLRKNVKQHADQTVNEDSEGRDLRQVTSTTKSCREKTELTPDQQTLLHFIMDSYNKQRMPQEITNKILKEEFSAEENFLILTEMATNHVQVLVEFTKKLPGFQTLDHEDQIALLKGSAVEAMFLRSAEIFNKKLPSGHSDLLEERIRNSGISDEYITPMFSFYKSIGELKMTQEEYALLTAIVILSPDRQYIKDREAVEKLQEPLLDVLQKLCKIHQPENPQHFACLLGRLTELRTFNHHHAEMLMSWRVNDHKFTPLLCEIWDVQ
Summary of the method: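 Beta-lactamase reporter antagonist mode: HEK293T FXR-UAS-bla cells, titrated compound, CDCA stimulation, 16 h 37 C, CCF4 dye 2 h RT. Data normalized to CDCA 50 uM and DMSO; Hill-fit IC50.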

[4] = target: Bile acid receptor (Homo sapiens) (UniProt Q96RI1); assay: qHTS assay for small molecule agonists of farnesoid X receptor signaling (AID 588527); conditions: HEK293T FXR-UAS-bla, beta-lactamase ratio, 16 h; activation: stronger effect = higher value;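 note: 0% = vehicle basal and 100% = reference agonist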
Summary of the method: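 FXR-UAS-bla HEK293T cells (10% dialyzed FBS) preincubated 5-7 h at 37 C, then compounds at up to 92 uM for 16 h at 37 C. CCF4 beta-lactamase read-out after 2 h RT. Normalized to chenodeoxycholic acid (100 uM) and DMSO; Hill fit gave EC50 and efficacy.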

[5] = target: Glucocorticoid receptor (Homo sapiens) (UniProt P04150); assay: qHTS assay for small molecule agonists of glucocorticoid receptor signaling (AID 588532; active = well fitted curve in the direction sought with a large enough effect in the signal ratio, with a control signal flat; the % refers to the signal ratio;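 note: 100% = dexamethasone at 0.1 µM and 0% = DMSO only wells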); conditions: HeLa MMTV-bla, beta-lactamase ratio, agonist, 18 h; activation: stronger effect = higher value, percent of dexamethasone control, DMSO zero
Glucocorticoid receptor (Homo sapiens), sequence (P04150 whole entry, looked up): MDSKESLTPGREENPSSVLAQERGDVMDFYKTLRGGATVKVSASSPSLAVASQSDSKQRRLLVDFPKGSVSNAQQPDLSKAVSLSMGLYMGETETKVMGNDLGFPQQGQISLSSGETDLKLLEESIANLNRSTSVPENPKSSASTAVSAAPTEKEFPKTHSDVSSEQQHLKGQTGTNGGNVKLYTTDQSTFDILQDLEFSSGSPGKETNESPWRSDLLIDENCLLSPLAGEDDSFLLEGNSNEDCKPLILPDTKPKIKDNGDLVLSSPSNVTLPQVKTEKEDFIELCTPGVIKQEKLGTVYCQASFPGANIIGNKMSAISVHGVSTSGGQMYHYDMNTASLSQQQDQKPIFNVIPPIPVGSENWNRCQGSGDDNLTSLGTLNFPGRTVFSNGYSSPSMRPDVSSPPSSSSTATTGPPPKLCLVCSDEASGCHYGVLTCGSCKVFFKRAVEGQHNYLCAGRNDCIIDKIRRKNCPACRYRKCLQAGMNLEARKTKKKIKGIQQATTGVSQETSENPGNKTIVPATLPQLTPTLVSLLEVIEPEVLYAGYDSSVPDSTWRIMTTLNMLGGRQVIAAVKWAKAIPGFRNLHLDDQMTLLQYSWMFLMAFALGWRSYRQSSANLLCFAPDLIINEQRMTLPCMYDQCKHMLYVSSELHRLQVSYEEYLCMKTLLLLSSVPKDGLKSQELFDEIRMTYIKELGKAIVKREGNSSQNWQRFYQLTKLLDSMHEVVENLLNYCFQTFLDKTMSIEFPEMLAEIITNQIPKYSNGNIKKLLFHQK
Summary of the method: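 Using MMTV-bla HeLa cells in medium with 1% stripped FBS and 25 mM HEPES, compounds were titrated and incubated overnight-length (18 h). Beta-lactamase cleavage of CCF4 was quantified by dual-emission fluorescence.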

[6] = target: Peroxisome proliferator-activated receptor delta (Homo sapiens) (UniProt Q03181); assay: qHTS assay for small molecule antagonists of peroxisome proliferator-activated receptor delta signaling (AID 588535; active = well fitted inhibition curve with a large enough effect in the signal ratio, with a control signal flat, not every such curve was filed as active; the % refers to the signal ratio); conditions: HEK293T PPARd-UAS-bla, beta-lactamase FRET ratio, 18 h; series mostly up to 76.7 µM
Peroxisome proliferator-activated receptor delta (Homo sapiens), sequence (Q03181 whole entry, looked up): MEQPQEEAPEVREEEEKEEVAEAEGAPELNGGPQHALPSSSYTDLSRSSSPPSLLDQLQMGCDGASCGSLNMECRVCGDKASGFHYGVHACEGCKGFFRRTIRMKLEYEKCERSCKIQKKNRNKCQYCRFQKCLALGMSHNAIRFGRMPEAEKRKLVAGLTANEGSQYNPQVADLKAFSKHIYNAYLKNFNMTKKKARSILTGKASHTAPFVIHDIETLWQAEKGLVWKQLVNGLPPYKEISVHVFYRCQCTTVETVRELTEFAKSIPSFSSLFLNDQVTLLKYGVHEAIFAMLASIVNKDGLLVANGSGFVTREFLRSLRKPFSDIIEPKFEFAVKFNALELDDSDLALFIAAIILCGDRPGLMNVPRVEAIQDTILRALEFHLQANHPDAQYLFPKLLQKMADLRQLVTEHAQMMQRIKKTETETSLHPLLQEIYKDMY
Summary of the method: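 HEK293T PPAR-delta-UAS-bla cells, 4000/well, 2% charcoal/dextran FBS; 5 h 37 C; cpd titration; 18 h 37 C; CCF4 2 h RT; FI 460/530 nm; Hill fit → IC50, efficacy.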

[7] = target: Thyroid hormone receptor beta (Homo sapiens) (UniProt P10828); assay: qHTS assay for small molecule antagonists of thyroid hormone receptor beta signaling (AID 588547; active = well fitted inhibition curve with a large enough effect in the signal ratio, with a control signal flat, not every such curve was filed as active; the % refers to the signal ratio;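 note: cells stimulated with 0.4 nM T3 agonist during compound exposure; % is set by controls: 0 for no effect and ±100 for the full control effect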); conditions: TR-UAS-bla HEK293, beta-lactamase ratio, antagonist mode, 18 h
Thyroid hormone receptor beta (Homo sapiens), sequence (P10828 whole entry, looked up): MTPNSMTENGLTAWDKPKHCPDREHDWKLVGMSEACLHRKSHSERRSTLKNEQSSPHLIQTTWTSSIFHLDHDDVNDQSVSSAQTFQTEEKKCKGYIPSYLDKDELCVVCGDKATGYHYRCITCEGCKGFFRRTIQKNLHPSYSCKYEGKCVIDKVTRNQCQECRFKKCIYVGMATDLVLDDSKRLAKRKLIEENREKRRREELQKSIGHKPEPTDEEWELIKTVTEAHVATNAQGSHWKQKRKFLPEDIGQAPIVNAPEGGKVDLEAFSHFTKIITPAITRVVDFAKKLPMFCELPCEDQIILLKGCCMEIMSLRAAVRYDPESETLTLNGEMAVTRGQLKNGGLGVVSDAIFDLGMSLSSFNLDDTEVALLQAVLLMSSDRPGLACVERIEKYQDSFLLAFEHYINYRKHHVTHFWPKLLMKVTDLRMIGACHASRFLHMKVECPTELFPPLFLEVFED
Summary of the method: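 Inhibition of T3-driven (0.4nM final) beta-lactamase reporter activity was measured over 0.59 nM to 92 uM compound after 18 h at 37 C. The cells were GripTite HEK293 TR-UAS-bla in charcoal/dextran-stripped serum, with CCF4 ratio read-out and IC50 from Hill fits.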

[8] = qHTS assay for small molecule activators of the human pregnane X receptor (PXR) signaling pathway (AID 720659; call rule not given here; note: 0% is about no effect); conditions: DPX-2 HepG2 CYP3A4-luciferase, 24 h; series mostly up to 92.3 µM
[9] = target: Glucocorticoid receptor (Homo sapiens) (UniProt P04150); assay: qHTS assay for small molecule antagonists of glucocorticoid receptor signaling (AID 588533; active = well fitted inhibition curve with a large enough effect in the signal ratio, with a control signal flat, not every such curve was filed as active; the % refers to the signal ratio;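 note: cells stimulated with 2 nM dexamethasone as agonist; % is set by controls: 0 for no effect and ±100 for the full control effect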); conditions: HeLa MMTV-bla, GRE beta-lactamase ratio, antagonist mode, 18 h; series mostly up to 76.8 µM
Summary of the method: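 Antagonist-mode qHTS: compound titrations added to GRE-bla HeLa cells, then dexamethasone 2 nM final; 18 h, 37 C. CCF4 FRET fluorescence normalized to dexamethasone and DMSO; IC50 from Hill fit.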

[10] = qHTS assay for small molecule agonists of the antioxidant response element (ARE) signaling pathway (AID 651741; active = well fitted activation curve with a large enough effect in the signal ratio; the % refers to the signal ratio; note: potency is the fitted concentration of half-maximal effect; for activation: % of control where 0% means no effect); conditions: HepG2 ARE-bla reporter, beta-lactamase FRET ratio, 16 h; series mostly up to 96 µM
Summary of the method: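 Quantitative HTS in HepG2 cells stably expressing an ARE-beta-lactamase reporter; 16 h compound exposure at 37 C, followed by 2 h room-temperature incubation with LiveBLAzer B/G FRET substrate and fluorescence measurement.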

[11] = target: Estrogen receptor (Homo sapiens) (UniProt P03372); assay: qHTS assay for small molecule agonists of estrogen receptor alpha signaling (AID 588514); conditions: ER-alpha-UAS-bla HEK293, beta-lactamase ratio, 18 h; series mostly up to 76.8 µM;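 note: 0% = vehicle only and 100% = reference agonist; nearly all actives have a fitted effect of over 70% in size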
Estrogen receptor (Homo sapiens), sequence (P03372 whole entry, looked up): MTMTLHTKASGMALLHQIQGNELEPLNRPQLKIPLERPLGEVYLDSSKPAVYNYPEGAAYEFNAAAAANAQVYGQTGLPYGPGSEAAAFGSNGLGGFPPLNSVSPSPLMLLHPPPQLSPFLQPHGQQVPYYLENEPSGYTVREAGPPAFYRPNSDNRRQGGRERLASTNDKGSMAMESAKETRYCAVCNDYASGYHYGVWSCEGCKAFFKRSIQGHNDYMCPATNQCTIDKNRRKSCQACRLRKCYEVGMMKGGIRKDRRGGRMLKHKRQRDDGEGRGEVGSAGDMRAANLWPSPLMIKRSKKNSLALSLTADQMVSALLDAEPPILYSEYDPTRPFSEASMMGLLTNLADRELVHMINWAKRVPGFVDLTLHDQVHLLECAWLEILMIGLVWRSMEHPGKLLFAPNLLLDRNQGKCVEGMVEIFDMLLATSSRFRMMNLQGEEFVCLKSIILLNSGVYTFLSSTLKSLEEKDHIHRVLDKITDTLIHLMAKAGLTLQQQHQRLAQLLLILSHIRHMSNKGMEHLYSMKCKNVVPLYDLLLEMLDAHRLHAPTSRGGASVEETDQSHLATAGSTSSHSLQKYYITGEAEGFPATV
Summary of the method: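 Cells were plated at 5000/well, incubated 4 hrs at 37 C, dosed with compound titration series, incubated 18 hrs at 37 C, loaded with CCF4 dye for 2 hrs at RT, then fluorescence was read.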

[12] = qHTS assay for small molecule activators of the nuclear factor-kappa B (NF-kB) signaling pathway (AID 651749; active = well fitted activation curve with a large enough effect in the signal ratio; the % refers to the signal ratio; note: % of control where 0% means no effect); conditions: NF-kB-bla ME-180 cells, beta-lactamase FRET ratio, 16 h; activation: stronger effect = higher value
Summary of the method: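 Readout: beta-lactamase reporter driven by an NF-kB response element, detected fluorescently as loss of FRET. Cells were the ME-180 line, treated 16 hr at 37C with pin-transferred compound.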

[13] = target: Cytochrome P450 3A4 (Homo sapiens) (UniProt P08684); assay: qHTS Assay for Inhibitors and Substrates of Cytochrome P450 3A4 (AID 884; active = well fitted curve in the direction sought with a large enough effect; an effect the other way counts as inactive or inconclusive; note: potency is the fitted concentration of half-maximal effect; nearly all actives have a fitted effect of over 50% in size); conditions: recombinant CYP3A4, Luciferin-PPXE luminescence; series mostly up to 57.1 µM
Cytochrome P450 3A4 (Homo sapiens), sequence (P08684 whole entry, looked up): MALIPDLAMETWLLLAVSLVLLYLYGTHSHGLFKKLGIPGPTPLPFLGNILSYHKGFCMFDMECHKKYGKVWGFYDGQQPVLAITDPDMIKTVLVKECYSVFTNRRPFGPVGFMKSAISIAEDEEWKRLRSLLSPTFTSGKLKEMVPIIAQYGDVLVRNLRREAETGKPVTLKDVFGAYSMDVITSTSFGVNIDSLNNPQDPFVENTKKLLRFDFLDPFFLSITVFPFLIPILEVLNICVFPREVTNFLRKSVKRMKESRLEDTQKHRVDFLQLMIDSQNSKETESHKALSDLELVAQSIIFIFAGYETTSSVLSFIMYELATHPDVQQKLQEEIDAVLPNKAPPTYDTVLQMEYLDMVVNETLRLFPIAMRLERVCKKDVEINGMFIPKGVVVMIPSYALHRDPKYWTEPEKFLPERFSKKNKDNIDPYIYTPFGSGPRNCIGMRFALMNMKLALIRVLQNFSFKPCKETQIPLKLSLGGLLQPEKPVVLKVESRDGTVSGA
Summary of the method: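 20 nM human CYP3A4 with 25 uM Luciferin-PPXE (at KM) in 200 mM KPO4, preincubated 10 min with compound; NADPH regeneration started a 60 min RT reaction. Luciferin detected by luminescence, normalized to 57 uM ketoconazole as full inhibition.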

[14] = target: Cytochrome P450 3A4 (Homo sapiens) (UniProt P08684); assay: qHTS Assay for Activators of Cytochrome P450 3A4 (AID 885; active = well fitted curve in the direction sought with a large enough effect; an effect the other way counts as inactive or inconclusive; note: nearly all actives have a fitted effect of over 65% in size); conditions: recombinant CYP3A4, Luciferin-PPXE luminescence, 60 min; series mostly up to 57.1 µM
Summary of the method: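 Human CYP3A4 (20 nM) with Luciferin-PPXE at 25 uM (its KM) in 200 mM KPO4; 10 min compound preincubation, then NADPH regeneration and 60 min reaction at RT. Luciferin read by luminescence; normalized to 57 uM ketoconazole full inhibition.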

[15] = Cell Viability - LYMP2-001 (AID 921; active = well fitted curve in the direction sought with a large enough effect; an effect the other way counts as inactive or inconclusive;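 note: potency is the fitted concentration of half-maximal effect; cells exposed to compound for 24 h at 37 °C; nearly all actives have a fitted effect of over 70% in size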); conditions: LYMP2-001 lymphoblastoid cell viability; series mostly up to 92.2 µM
Summary of the method: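 CellTiter-Glo luminescence (intracellular ATP) after 24 hr compound exposure at 37 C, 2500 lymphoblastoid cells/well in complete medium. AC50 fitted with standard Hill equation; tetraoctylammonium bromide positive control.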

[16] = MultiTox-Fluor Cytotoxicity Assay - LYMP1-002 - Live Cells (AID 955; active = well fitted curve in the direction sought with a large enough effect; an effect the other way counts as inactive or inconclusive;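 note: potency is the fitted concentration of half-maximal effect; cells exposed to compound for 16 hours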); conditions: LYMP1-002 lymphoblastoid live-cell protease fluorescence viability; series mostly up to 46.1 µM
Summary of the method: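 Read-out is live-cell protease activity (cell-permeant GF-AFC substrate, fluorescence Ex/Em=405/510), where a decrease indicates acute toxicity. Human lymphoblastoid cells were treated 16 hours at 37 C in a concentration series, and AC50 values came from standard Hill modelling.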

[17] = MultiTox-Fluor Cytotoxicity Assay - LYMP1-002 - Dead Cells (AID 960; active = well fitted curve in the direction sought with a large enough effect; an effect the other way counts as inactive or inconclusive; note: potency is the fitted concentration of half-maximal effect; nearly all actives have a fitted effect of over 60% in size); conditions: LYMP1-002 lymphoblastoid cells, dead-cell protease fluorescence; series mostly up to 46.1 µM
Summary of the method: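 LYMP1-002 cells 2500/well; 5 hr 37 C pre-incubation; compound 16 hr 37 C; MultiTox-Fluor reagent 60 min RT; dead-cell fluor Ex/Em 485/520. Norm. to DMSO (0%) vs 15 uM tetraoctylammonium bromide (100%); Hill AC50.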

Cc1cc(C)nc(NC(=O)NS(=O)(=O)c2ccccc2C(=O)OC2COC2)n1
inactive: activation [1] -3.69% | Potency [2] | Potency [3] | activation [4] 1.23% | activation [5] 10.1% | Potency [6] | activity change % (negative = inhibition) [7] 4.53% | outcome [8]

CC(C)(C)N(NC(=O)c1ccc(Cl)cc1)C(=O)c1ccccc1
inactive: activation [1] 4.02% | Potency [2] | activation [4] 5.56% | activation [5] -0.985% | Potency [9] | Potency [6] | Potency [10]

CCOP(=S)(OCC)Oc1ncn(-c2ccccc2)n1
inactive: activation [1] 5.78% | Potency [2] | Potency [3] | activation [4] 2.14% | Potency [6] | activity change % (negative = inhibition) [7] 4.61% | Potency [10]

CC(Oc1cc(Cl)c(Cl)cc1Cl)C(=O)O (stereo not given)
inactive: Potency [3] | activation [4] -3.32% | activation [5] -0.156% | Potency [9] | Potency [6] | outcome [8]

CS(=O)(=O)c1cc(C(F)(F)F)ccc1C(=O)c1cnoc1C1CC1
inactive: Potency [11] | Potency [6] | activation [12] 0.439%

OC(Cn1cncn1)(c1ccc(F)cc1)c1ccccc1F (stereo not given)
inactive: Potency [11] | activity change % (negative = inhibition) [7] 10.3% | Potency [10] | activation [12] 0.295% | outcome [8]

c1cc2c3c(cccc3c1)CC2
inactive: activation [1] 5.35% | Potency [2] | Potency [9] | Potency [6] | Potency [10] | outcome [8]

CNC(=O)/C=C(\C)OP(=O)(OC)OC
inactive: Potency [3] | activation [4] 6.76% | activation [5] -1.15% | Potency [6] | activity change % (negative = inhibition) [7] -12.7% | Potency [10]

COP(=O)(OC)O/C(C)=C/C(=O)N(C)C
inactive: Potency [11] | Potency [6] | activation [12] -1.74% | outcome [8]

c1cc(OCC2CO2)cc(OCC2CO2)c1 (stereo not given)
inactive: Potency [14] | activation [1] -20.7% | Potency [2] | activation [4] 0.408% | Potency [9] | Potency [6]
active: Potency [13] 15.8 µM | Potency [15] 31.6 µM | Potency [16] 31.6 µM | Potency [17] 25.1 µM | Potency [10] 29.8 µM

COCc1cnc(C2=NC(C)(C(C)C)C(=O)N2)c(C(=O)O)c1 (stereo not given)
inactive: Potency [2] | Potency [3] | activation [4] -0.497% | Potency [9] | Potency [6] | activity change % (negative = inhibition) [7] -1.58% | outcome [8]

Cc1cc(Cl)ccc1OC(C)C(=O)O (stereo not given)
inactive: Potency [11] | activity change % (negative = inhibition) [7] -3.04% | Potency [10] | activation [12] -2.72% | outcome [8]

COc1nc(C)nc(NC(=O)NS(=O)(=O)c2ccccc2CCC(F)(F)F)n1
inactive: activation [1] 6.02% | Potency [2] | Potency [3] | activation [4] 1.64% | activation [5] -2.83% | Potency [9] | Potency [6] | activity change % (negative = inhibition) [7] 9.28% | Potency [10] | activation [12] -0.385% | outcome [8]

CCN(CC)C(=O)C(C)Oc1cccc2ccccc12 (stereo not given)
inactive: Potency [3] | activation [4] -1.49% | activity change % (negative = inhibition) [7] -8.01% | Potency [10]

CC1(c2ccc(Oc3ccccc3)cc2)OC(=O)N(Nc2ccccc2)C1=O (stereo not given)
inactive: activation [4] 4.14%
active: Potency [3] 35.5 µM

C=CC(=O)OCCCCCC(C)C
inactive: activation [1] 3.1% | Potency [3] | activation [4] 1.09% | Potency [6] | Potency [10] | activation [12] 1.07%

CCSCc1ccccc1OC(=O)NC
inactive: activation [4] 3.09% | activation [5] 1.02% | Potency [9] | activity change % (negative = inhibition) [7] -8.58%

CCC(C)n1c(=O)[nH]c(C)c(Br)c1=O (stereo not given)
inactive: Potency [3] | activation [4] 2.99% | activation [12] 0.0195% | outcome [8]

CNC(=O)O/N=C(\SC)C(=O)N(C)C
inactive: activation [1] -0.759% | Potency [2] | activity change % (negative = inhibition) [7] 0.203% | activation [12] -1.34% | outcome [8]

COc1cnc(OC)n2nc(NS(=O)(=O)c3c(OCC(F)F)cccc3C(F)(F)F)nc12
inactive: Potency [11] | activity change % (negative = inhibition) [7] 9.04% | outcome [8]

CCc1ccc(C(=O)NN(C(=O)c2cc(C)cc(C)c2)C(C)(C)C)cc1
active: Potency [13] 3.98 µM
inactive: Potency [14] | Potency [11] | Potency [9] | activity change % (negative = inhibition) [7] 18% | activation [12] -3.3%

CC1(C)CN=C(NN=C(/C=C/c2ccc(C(F)(F)F)cc2)/C=C/c2ccc(C(F)(F)F)cc2)NC1
inactive: outcome [8]
active: Potency [2] 35.5 µM

CCOP(=O)(NC(C)C)Oc1ccc(S(C)=O)c(C)c1 (stereo not given)
inactive: Potency [2] | Potency [3] | activation [4] -0.691% | activation [5] -7.67% | Potency [9] | Potency [10] | activation [12] 0.567% | outcome [8]

O=S(=O)(O)C(F)(F)C(F)(F)C(F)(F)C(F)(F)C(F)(F)C(F)(F)F
inactive: activation [4] -1.09% and 0.298% | activation [5] 2.96% and -3.35% | Potency [9] | Potency [6] | activity change % (negative = inhibition) [7] 23.1% | outcome [8]

O=C=Nc1ccc(Cl)cc1
inactive: Potency [11] | Potency [6] | activity change % (negative = inhibition) [7] -1.95% | activation [12] -0.765% | outcome [8]

CNC(=O)Oc1cc(C)cc(C(C)C)c1
inactive: Potency [11] | Potency [6] | activity change % (negative = inhibition) [7] 4.48% | outcome [8]
